Measurements from PubChem BioAssay (NCI).
Compounds without any hit were thinned out: in the full panel of roughly 79,000, 15% have a hit. Values without a mark were called inactive. The source made the active and inactive calls. No stated cut-off is given here; in the data, active means growth inhibition above about 70%; inactive means the rest.

Assay: NCI Yeast Anticancer Drug Screen. Data for the mec2-1 strain (AID 157)
Details: S. cerevisiae mec2-1 strain, at 50.0 µM, stronger effect = higher value
Outline: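 Readout is yeast growth inhibition, normalised to vehicle-treated controls, in the mec2-1 strain exposed to compound.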

With `CCOC(=O)C[P+](c1ccc(C)cc1)(c1ccc(C)cc1)c1ccc(C)cc1` the growth inhibition was 95.6% (active).
For `O=c1[nH]c2ccccc2c2cccc(F)c12`, the growth inhibition was 71.3% (active).
With `O=C(c1c(F)c(F)c(F)c(F)c1F)N1CCN(C(=O)c2c(F)c(F)c(F)c(F)c2F)C1=S` the growth inhibition was 88.7% (active).
For `CC1(C)C(=O)N(CCCCCCN2C(=O)C(C)(C)c3ccccc32)c2ccccc21`, the growth inhibition was 78% (active).
With `c1ccc([B-](c2ccccc2)(c2ccccc2)c2ccccc2)cc1` the growth inhibition was 95% (active).
With `O=c1cccccc1[O-].O=c1cccccc1[O-].O=c1cccccc1[O-].[Ce+3]` the growth inhibition was 92% (active).
In the case of `O=C(O)C1(Cc2ccc3c(c2)CCC3)Cc2cc3c(cc2C1)CCC3`, the growth inhibition is reported as 86.1% (active).
In the case of `COC(=O)C12OCC34C(CC5C(C)C6=CC(=O)OC6=CC5(C)C3C(O)C1O)OC(=O)C(OC(C)=O)C24` (stereo not drawn), the growth inhibition is reported as 93.4% (active).
In the case of `CSC(=S)n1nc(-c2cccs2)c(N=Nc2ccc(Cl)cc2)c1C(F)(F)F`, the growth inhibition is reported as 93.4% (active).
In the case of `O=[N+]([O-])C1=Cc2ccccc2S(=O)(=O)CC1`, the growth inhibition is reported as 92.2% (active).
In the case of `Fc1ccc(NC(=S)SCc2ccccc2)cc1F`, the growth inhibition is reported as 99% (active).
In the case of `c1ccc([P+](c2ccccc2)(c2ccccc2)C2CCCC2)cc1`, the growth inhibition is reported as 97.5% (active).
In the case of `CCCCCN(CCCCC)CCNc1ccc(C)c2sc3ccccc3c(=O)c12`, the growth inhibition is reported as 97.3% (active).
For `COC(=O)[C@@]12OC[C@]34[C@H]([C@@H](O)[C@@H]1O)[C@@]1(C)CC(=O)C(O)=C(C)[C@@H]1C[C@H]3OC(=O)[C@H](OC(=O)C(Cc1ccccc1)NC(=O)OC(C)(C)C)[C@@H]24` (stereo partly drawn), the growth inhibition was 79.2% (active).
With `CC(=O)Nc1ccc(C(=O)C(C)Br)cc1` (stereo not drawn) the growth inhibition was 81.8% (active).
In the case of `COc1ccc2c(c1)[n+]([O-])c(C(N)=O)c(N)[n+]2[O-]`, the growth inhibition is reported as 99.5% (active).
For `Cc1c2c(c(C)c3c4c(oc13)CCCC4)C=NCC2`, the growth inhibition was 92.8% (active).
For `CC1C(C(=O)O)CC([N+](=O)[O-])C(Cl)C1[N+](=O)[O-]` (stereo not drawn), the growth inhibition was 87.4% (active).
For `O=C(c1ccccc1)c1c(CO[N+](=O)[O-])n([O-])c2ccccc2[n+]1=O`, the growth inhibition was 99% (active).
In the case of `CCC[C@H]1[C@H](CCC)[C@@]2(OC(=O)C3=C2CCC=C3)[C@]12OC(=O)C1=C2CCC=C1`, the growth inhibition is reported as 87.4% (active).
In the case of `O=C(CC(=O)c1ccccc1NC1=Cc2ccccc2C(=O)C1=O)C(=O)NC1=C(Cl)C(=O)c2ccccc2C1=O`, the growth inhibition is reported as 86.2% (active).

Compared with `O=C(NCCl)Nc1ccccc1`, `O=C(CNS(=O)(=O)Cc1ccccc1)NCC(=O)NNc1ccccc1` is lower in growth inhibition: 62.8% for the first, 29.4% for the second.

Going from `CC(=O)Nc1cccc2c1ccc1ccc3ccccc3c12` to `COc1ccc(-c2noc(=O)c3ccccc23)cc1`, the growth inhibition falls from 61.2% to -1.1%.

Going from `CCc1cccc(C)c1N1C(=O)C(=O)C(c2nc3ccccc3o2)/C(=N\NS(=O)(=O)c2ccc(C)cc2)C1=O` (stereo not drawn) to `CCN(CC)c1ccc(N=C2C=C(C(=O)Nc3cccc(Cl)c3)C(=O)c3ccccc32)c(C)c1`, the growth inhibition falls from 14.2% to -7%.

Compared with `Cc1ccc(-[n+]2cc([O-])on2)cc1`, `O=[N+]([O-])c1cccc2c1[nH]c1c(-c3ccccc3)nccc12` is higher in growth inhibition: 28.9% for the first, 47.8% for the second.

First: CCOC(=O)C(Cc1cn(S(=O)(=O)c2ccccc2)c2ccccc12)(NC(C)=O)C(=O)OCC
Second: COc1cc(Cc2n[nH]c(=S)n2-c2ccccc2)c(S(N)(=O)=O)cc1OC
The growth inhibition of the first is higher: 17.3% for the first, 0.85% for the second.

First: CC(=O)N1C=C2CCC3c4ccccc4NC3C2CC1 (stereo not drawn)
Second: O=S(=O)(c1cc(Cl)ccc1Cl)N1CCc2ccccc2C1
The growth inhibition of the first is higher: 4.05% for the first, -25.6% for the second.

Going from `CC(=O)OC(C#N)CC(C)(C)/[N+]([O-])=[N+](\[O-])C(C)(C)CC(C#N)OC(C)=O` (stereo not drawn) to `CCOC(=O)CC(=O)/C=C/c1ccncc1`, the growth inhibition falls from 43.5% to -8.45%.

First: COc1ccc(/C=N/n2c(C)nc3c(sc(=S)n3-c3ccccc3)c2=O)cc1
Second: C[N+](C)(C)CCN(Cc1cccs1)c1ccccn1
The growth inhibition of the first is higher: 46.8% for the first, 29.9% for the second.

Compared with `C=CC[P+](CC[P+](CC=C)(c1ccccc1)c1ccccc1)(c1ccccc1)c1ccccc1`, `NCC1CCNCC1` is lower in growth inhibition: -0.25% for the first, -9.25% for the second.

Assay: NCI Yeast Anticancer Drug Screen. Data for the sgs1 mgt1 strain (AID 161);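 further: 0% = growth of cultures given vehicle only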
Details: S. cerevisiae sgs1 mgt1 strain, at 5.0 µM (retest, dose inferred, filed as 0.5), stronger effect = higher value
Outline: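 Compounds are added to genetically altered yeast, and growth is compared with cultures given vehicle alone to give percent inhibition.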

First: CCOC(=O)C[P+](c1ccc(C)cc1)(c1ccc(C)cc1)c1ccc(C)cc1
Second: CCc1cccc(C)c1N1C(=O)C(=O)C(c2nc3ccccc3o2)/C(=N\NS(=O)(=O)c2ccc(C)cc2)C1=O (stereo not drawn)
The growth inhibition of the first is higher: 11% for the first, 6% for the second.

Compared with `O=C(NCCl)Nc1ccccc1`, `O=C(CNS(=O)(=O)Cc1ccccc1)NCC(=O)NNc1ccccc1` is lower in growth inhibition: 8% for the first, -5% for the second.

Going from `O=c1[nH]c2ccccc2c2cccc(F)c12` to `CC(=O)Nc1cccc2c1ccc1ccc3ccccc3c12`, the growth inhibition falls from 13% to 4%.

Going from `O=C(c1c(F)c(F)c(F)c(F)c1F)N1CCN(C(=O)c2c(F)c(F)c(F)c(F)c2F)C1=S` to `O=C(CC(=O)c1ccccc1NC1=Cc2ccccc2C(=O)C1=O)C(=O)NC1=C(Cl)C(=O)c2ccccc2C1=O`, the growth inhibition rises from 8% to 14%.

Compared with `CC1(C)C(=O)N(CCCCCCN2C(=O)C(C)(C)c3ccccc32)c2ccccc21`, `CCCCCN(CCCCC)CCNc1ccc(C)c2sc3ccccc3c(=O)c12` is higher in growth inhibition: 5% for the first, 17% for the second.

Compared with `COc1ccc(-c2noc(=O)c3ccccc23)cc1`, `COc1ccc(/C=N/n2c(C)nc3c(sc(=S)n3-c3ccccc3)c2=O)cc1` is lower in growth inhibition: 6% for the first, 3% for the second.

Going from `c1ccc([B-](c2ccccc2)(c2ccccc2)c2ccccc2)cc1` to `C=CC[P+](CC[P+](CC=C)(c1ccccc1)c1ccccc1)(c1ccccc1)c1ccccc1`, the growth inhibition falls from 0% to -2%.

Going from `Cc1ccc(-[n+]2cc([O-])on2)cc1` to `CC(=O)Nc1ccc(C(=O)C(C)Br)cc1` (stereo not drawn), the growth inhibition rises from -6% to 43%.

Compared with `CCOC(=O)C(Cc1cn(S(=O)(=O)c2ccccc2)c2ccccc12)(NC(C)=O)C(=O)OCC`, `O=C(c1ccccc1)c1c(CO[N+](=O)[O-])n([O-])c2ccccc2[n+]1=O` is higher in growth inhibition: 8% for the first, 10% for the second.

First: CC(=O)N1C=C2CCC3c4ccccc4NC3C2CC1 (stereo not drawn)
Second: O=S(=O)(c1cc(Cl)ccc1Cl)N1CCc2ccccc2C1
The growth inhibition of the first is lower: -4% for the first, -1% for the second.

Compared with `O=c1cccccc1[O-].O=c1cccccc1[O-].O=c1cccccc1[O-].[Ce+3]`, `c1ccc([P+](c2ccccc2)(c2ccccc2)C2CCCC2)cc1` is lower in growth inhibition: 13% for the first, -13% for the second.

Going from `CC(=O)OC(C#N)CC(C)(C)/[N+]([O-])=[N+](\[O-])C(C)(C)CC(C#N)OC(C)=O` (stereo not drawn) to `COC(=O)[C@@]12OC[C@]34[C@H]([C@@H](O)[C@@H]1O)[C@@]1(C)CC(=O)C(O)=C(C)[C@@H]1C[C@H]3OC(=O)[C@H](OC(=O)C(Cc1ccccc1)NC(=O)OC(C)(C)C)[C@@H]24` (stereo partly drawn), the growth inhibition rises from 8% to 27%.

Compared with `O=C(O)C1(Cc2ccc3c(c2)CCC3)Cc2cc3c(cc2C1)CCC3`, `Cc1c2c(c(C)c3c4c(oc13)CCCC4)C=NCC2` is lower in growth inhibition: -1% for the first, -7% for the second.

Compared with `COC(=O)C12OCC34C(CC5C(C)C6=CC(=O)OC6=CC5(C)C3C(O)C1O)OC(=O)C(OC(C)=O)C24` (stereo not drawn), `CCC[C@H]1[C@H](CCC)[C@@]2(OC(=O)C3=C2CCC=C3)[C@]12OC(=O)C1=C2CCC=C1` is lower in growth inhibition: 63% for the first, 3% for the second.

Going from `CSC(=S)n1nc(-c2cccs2)c(N=Nc2ccc(Cl)cc2)c1C(F)(F)F` to `Fc1ccc(NC(=S)SCc2ccccc2)cc1F`, the growth inhibition falls from 20% to 5%.

Going from `O=[N+]([O-])C1=Cc2ccccc2S(=O)(=O)CC1` to `O=[N+]([O-])c1cccc2c1[nH]c1c(-c3ccccc3)nccc12`, the growth inhibition falls from 14% to 4%.

Going from `CCOC(=O)CC(=O)/C=C/c1ccncc1` to `C[N+](C)(C)CCN(Cc1cccs1)c1ccccn1`, the growth inhibition rises from -10% to 2%.

Compared with `COc1cc(Cc2n[nH]c(=S)n2-c2ccccc2)c(S(N)(=O)=O)cc1OC`, `CCN(CC)c1ccc(N=C2C=C(C(=O)Nc3cccc(Cl)c3)C(=O)c3ccccc32)c(C)c1` is lower in growth inhibition: 9% for the first, -30% for the second.

Going from `COc1ccc2c(c1)[n+]([O-])c(C(N)=O)c(N)[n+]2[O-]` to `CC1C(C(=O)O)CC([N+](=O)[O-])C(Cl)C1[N+](=O)[O-]` (stereo not drawn), the growth inhibition falls from 17% to -5%.

`NCC1CCNCC1` showed a growth inhibition of 2%.
